The values that follow come from PubChem BioAssay.

The nature of the first assay: binders from COS7 lysate, DM2A8 probe, primary screen, torsin A project, cell lysate, small-molecule microarray, fluorescence 635/667 (AID 1065). As to conditions: higher = more signal, COS7 lysate expressing mutant human TOR1A.
`CCCCC(=C=CC[C@@H](O)c1cccc(OCCO)c1)CCO` yielded a composite z-score of -0.555.

Take `COC(=O)C1(CC(C)C)C=C2C(=C(C(C)C)C(=O)C2C)CN1` (stereo not drawn): the composite z-score is -0.241.

Consider `COCCOC(=O)N1C(=O)[C@@]2(c3cc(C#CCC(C(=O)OC)C(=O)OC)ccc31)[C@H](C(=O)N1CCCCCCC1)[C@H]1C(=O)O[C@H](c3ccccc3)[C@H](c3ccccc3)N1[C@@H]2c1ccccc1OCCO`, for which the composite z-score is 1.8.

With `C=CCNC(=O)[C@H]1[C@@H]2C(=O)O[C@@H](c3ccccc3)[C@@H](c3ccccc3)N2[C@@H](c2ccc(O)cc2)[C@]12C(=O)Nc1ccc(C#CC3=CCCCC3)cc12`, the composite z-score was 2.01.

In turn, `C=CCC(OC(C)=O)[C@@H]1[C@@H](N(Cc2ccc(-c3cccc(C(F)(F)F)c3)o2)C(=O)c2cccc3ccccc23)c2cc(OCCCO)ccc2N1C(=O)c1ccc2ccccc2n1` (stereo partly drawn) had a composite z-score of 0.584.

As to `CCC[C@@H]1[C@@H](Sc2ccccc2)[C@@H](C(=O)O)[C@H](c2ccc(C)cc2)N1S(=O)(=O)c1ccc(C)cc1`, the composite z-score came out at 0.175.

The nature of the next assay: binders of probe aFGF2 on microarray, primary screen, stem cell growth factor project, biochemical, small-molecule microarray, fluorescence 635/667 (AID 1067).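 Further: measures binding of biotinylated aFGF2 protein to printed compounds on slides; z-score merges feature fluorescence and signal-to-noise across triplicate slides.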 Conditions: higher = more signal.
As to `CC(=O)c1ccc(C(O)C2C=CC3C(=O)NC(=O)C3N2Nc2ccc(Cl)cc2Cl)cc1` (stereo not drawn), the composite z-score was determined as 0.045.

Regarding `C=CCC(OC(C)=O)[C@@H]1[C@@H](N(Cc2cccc3ccccc23)C(=O)c2ccc(C)cc2)c2cc(OCCCO)ccc2N1C(=O)c1ccc2ccccc2n1` (stereo partly drawn), the composite z-score was 0.01.

Consider `COC(=O)[C@@H]1N=C(c2ccc(OCCCO)cc2)O[C@@H]1c1ccccc1CN=[N+]=[N-]`, for which the composite z-score is 0.0062.

For the compound `COc1ccc([Si](C)(C)[C@@H]2[C@@H](CCO)O[C@]3(C(=O)N(Cc4ccccc4)c4ccc(N5C(=O)c6ccccc6Oc6ccccc65)cc43)[C@H]2C)cc1`, the composite z-score is -0.0962.

In the case of `COC(=O)[C@@]1(Cc2ccc(F)cc2)[C@H]2c3cc(C(=O)N(C)C)n(CCO)c3C[C@H]2CN1C(=O)c1ccccc1`, the composite z-score amounted to 0.169.

On to `CC(C)(C)N1CC=CC23O[C@@H]4/C=C\CCCOC(=O)C4[C@H]2C(=O)N(CCCCCCO)[C@@H]3C1=O` (stereo partly drawn), for which the composite z-score was -0.208.

As for `C=C(CCCC)C(=O)CC[C@H](OC(C)=O)c1ccccc1OCCO`, the composite z-score was -0.0471.

For `COCCOC(=O)N1C(=O)[C@@]2(c3cc(C#CCC(C(=O)OC)C(=O)OC)ccc31)[C@H](C(=O)N1CCc3cc(OC)c(OC)cc3C1)[C@H]1C(=O)O[C@H](c3ccccc3)[C@H](c3ccccc3)N1[C@@H]2c1ccc(O)cc1`, the composite z-score came out at 0.0732.

`O=C(NCCO)C1=C[C@H](Oc2ccccc2I)[C@@H](O)[C@H](NCc2ccc(F)cc2)C1` came in with a composite z-score of -0.145.

The compound `C=CCC(OC(C)=O)[C@@H]1[C@@H](N(Cc2cccc3ccccc23)C(=O)c2ccc(-c3ccccc3)cc2)c2cc(OCCCO)ccc2N1C(=O)c1ccc2ccccc2n1` (stereo partly drawn) came in with a composite z-score of -0.0158.

In the case of `COc1ccc([Si](C)(C)[C@H]2[C@H](CCO)O[C@@]3(C(=O)N(Cc4ccccc4)c4ccc(N(C=O)c5ccccc5)cc43)[C@@H]2C)cc1`, the composite z-score is -0.103.

In turn, `CCCC[C@H]1OB(O)C[C@H]2C1=C(C)C[C@H]1C(=O)C=CC(=O)[C@H]12` yielded a composite z-score of -0.0887.

`[N-]=[N+]=NCc1ccccc1[C@@H]1OC(c2ccc(OCCCO)cc2)=N[C@]1(Cc1ccccc1)C(=O)NCc1ccccc1` displayed a composite z-score of 0.227.

`COc1ccccc1CN1C(=O)c2ccccc2[C@](Cc2ccccc2I)(C(=O)NCCCN(C)C)[C@@H]1c1ccc(CO)cc1` gave a composite z-score of -0.116.

In the case of `CCCCCCc1nc(-c2ccc(OC)nc2)cc2c1[Si](C(C)C)(C(C)C)OC2`, the composite z-score was -0.15.

For `CC(=O)n1cc(C(O)C2C=CC3C(=O)N(c4ccccc4)C(=O)C3N2Nc2ccccc2F)c2ccccc21` (stereo not drawn), the composite z-score was -0.0757.

As to `COc1ccc(NN2C(C(O)c3cc(C(F)(F)F)cc(C(F)(F)F)c3)C=CC3C(=O)N(C4CCCCC4)C(=O)C32)cc1` (stereo not drawn), the composite z-score was determined as 0.483.

With `CC1CC/C=C\[C@H]2OC34C=CCN(c5ccc(Cl)cc5)C(=O)[C@H]3N(CCCO)C(=O)[C@]4(C)C2C(=O)O1` (stereo partly drawn), the composite z-score was -0.162.

With `O=C1NC(=O)C2C1C=CC(C(O)c1cccc(O)c1)N2Nc1ccc(Cl)cc1Cl` (stereo not drawn), the composite z-score is -0.161.

In the case of `CCc1cccc(NC(=O)O[C@H]2[C@H](OC(=O)Nc3ccc4c(c3)OCO4)[C@H](OC(=O)Nc3ccc4c(c3)OCO4)[C@@H](OC)O[C@@H]2CO)c1`, the composite z-score was -0.0158.

For `C[N+](C)(C)CCCCCCNC(=O)[C@@H]1C[C@@H]2C(=O)N[C@@H](Cc3ccccc3)C(=O)N2[C@@H]1c1ccc(O)cc1`, the composite z-score is -0.0138.

Compound `CCN(CC)c1ccc(N2CC=CC34O[C@@H]5C=CCOC(=O)[C@@H]5[C@H]3C(=O)N(CCCO)[C@@H]4C2=O)cc1` (stereo partly drawn) returned a composite z-score of -0.062.
